Compound activity from PubChem BioAssay.
Rows were chosen to be rich in hits. Some 3% of all compounds tested hit in one or more screens of this group.
KDM5B inh: KDM5B demethylase inhibition | Q9UGL1 | KDM5B demethylase, FDH-coupled NADH fluorescence (FDH is formaldehyde dehydrogenase) | Potency, µM (titrated, usually from 57.7 µM), hits mostly inhibitors | hit rate 2.6% among 220,000; also: nearly all actives have a fitted effect of over 70% in size
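qHTS format, multiple compound concentrations. Buffer 50 mM HEPES pH 7.5/0.01% Tween-20; 200 nM KDM5BΔAP final; 10 min compound preincubation; substrate-mix levels 12.5 µM peptide, 25 µM α-KG, 0.25 mM NAD⁺; 30 min RT; ΔRFU.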
HEK293 viab: reduces viability of HEK-293 SNCA reporter cells; HEK-293-SNCA-luc viability, GF-AFC fluorescence, 24 h; Potency, µM (doses to about 57.1 µM), hits mostly cytotoxic; hit rate 0.12% among 150,000; AID 1671193; also: nearly all actives have a fitted effect of over 30% in size
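Cytotoxicity counterscreen: after 24 h compound treatment of genome-edited SNCA-luciferase HEK-293 cells, live-cell protease substrate GF-AFC read by fluorescence after 30 min; activity scaled between DMSO (0%) and medium-only (-100%), curves Hill-fitted.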
SNCA expr inhib: inhibitors of alpha-synuclein (SNCA) gene expression; Potency, µM (titrated, usually from 57.2 µM), usual class: inhibitors; hit rate 0.17% among 140,000; AID 1671194; HEK-293 SNCA-luciferase knock-in, luminescence, 24 h; also: nearly all actives have a fitted effect of over 45% in size
IP6K1 inhibitor: blocks human inositol hexakisphosphate kinase 1. IP6K1 kinase, ADP-Glo luminescence, 2 h; stronger effect = lower value. activity change, % (series mostly up to about 58 µM). hit rate 0.81% among 140,000. AID 1645851; in the data active = activity change below about -25%
Target sequence (Q92551 whole entry, looked up): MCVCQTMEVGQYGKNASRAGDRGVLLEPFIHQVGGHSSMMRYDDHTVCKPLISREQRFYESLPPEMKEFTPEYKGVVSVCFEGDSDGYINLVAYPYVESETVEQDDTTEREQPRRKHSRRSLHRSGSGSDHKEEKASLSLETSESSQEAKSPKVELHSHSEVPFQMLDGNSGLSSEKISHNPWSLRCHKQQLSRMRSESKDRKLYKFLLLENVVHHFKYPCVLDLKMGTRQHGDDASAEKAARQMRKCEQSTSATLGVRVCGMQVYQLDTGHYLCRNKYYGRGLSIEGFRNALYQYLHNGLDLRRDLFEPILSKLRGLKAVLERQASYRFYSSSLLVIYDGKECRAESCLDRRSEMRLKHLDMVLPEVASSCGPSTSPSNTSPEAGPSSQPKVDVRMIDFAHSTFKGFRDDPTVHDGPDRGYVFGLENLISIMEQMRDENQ
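ADP-Glo luminescence measures ADP made by human IP6K1 during a 2 h RT reaction with ATP/IP6 (mix at 1.3 mM/130 uM); top library doses 57.5 and 19.1 uM final.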
Numbers stand for hits; – = inactive; ? = inconclusive; · = no result shown. Unless noted, calls follow the shape of the dose curve; as a rule, active = well fitted curve in the direction sought with a large enough effect; inconclusive = small, poorly fitted or top-dose-only effect, or another doubt; inactive = no such curve, though single readings can be large; an effect the other way counts as inactive or inconclusive.

SMILES | KDM5B inh | HEK293 viab | SNCA expr inhib | IP6K1 inhibitor
COc1ccc(-c2nc(Cn3nnc(C(=O)Nc4ccccc4F)c3N)c(C)o2)cc1OC | – | · | · | ·
Cc1cc(C)nc(N2CCN(C(=O)C3CCN(CC(N)=O)CC3)CC2)n1 | 28µM | – | ? | –
COCCn1c2c([n+](Cc3cnccn3)c1C)C(=O)c1ccccc1C2=O | · | 0.0764µM | 0.0961µM | ·
Cc1cc(CN(C)Cc2cn(-c3cccc(F)c3)nc2-c2ccc(C)o2)n[nH]1 | 25.1µM | – | – | –
O=C1CCN(S(=O)(=O)c2ccc3c(c2)CCC3)CCCC(C(=O)NCc2ccncc2)CCN1 (stereo not given) | – | – | – | –
CN(C)c1ncc2c(n1)C(C)(C(=O)NCc1ccc3c(c1)OCO3)CCC2 (stereo not given) | 32µM | – | – | –
CC(C)S(=O)(=O)NCC1Cn2cccc2CN1Cc1ccccc1 (stereo not given) | ? | – | – | –
COc1ccc(CN2CCNc3cnc(Nc4cccnc4)cc3C2)cc1O | 35.5µM | – | – | –
O=C(NCc1cccs1)c1ccc2ccccc2c1 | – | · | · | ·
Cc1nc(-c2cccc(Cl)c2)n(Cc2cc(=O)n3ccccc3n2)c(=O)c1CCO | 32µM | – | – | –
COc1cc2nc(N3CCC(N4CCCCC4)CC3)nc(NC3CCCCCC3)c2cc1OC | · | 23.8µM | · | –
NC(=O)CO[C@@H]1CO[C@H]2[C@@H]1OC[C@@H]2NC(=O)Nc1cccc2ccccc12 | 28.2µM | – | – | –
O=C(NCCN1CCCC1)c1cc2cn(C3CC3)cc2s1 | 10µM | – | – | –
C=CCN(Cc1cnc(-c2cccc(C)c2)nc1)Cc1ccccn1 | 22µM | – | ? | –
Cc1cc(C)cc(NC(=O)C2CCCCC2)c1 | – | · | · | ·
Cc1noc([C@@H]2CN(Cc3ccncc3)C[C@H]2CO)n1 | 28µM | – | – | –
CC1CCCN(CC(=O)N(C)CC(=O)Nc2ccc(Cl)c(C(F)(F)F)c2)C1 (stereo not given) | – | · | · | ·
CC1(COc2ccc3[nH]ccc3c2)COc2ccc(C(=O)Nc3cccnc3)cc2N1 (stereo not given) | 35µM | – | – | –
CCCC1CCC(c2ccc(C(C)=O)cc2)CC1 (stereo not given) | – | · | · | ·
COc1ccc(NC(=O)c2cnc(SC)nc2-c2ccccc2)cc1OC | – | · | · | ·
CCOC(=O)C1CCN(C(=O)c2cn3cc(-c4ccc(OC)cc4)sc3n2)CC1 | · | – | – | –
CCNS(=O)(=O)c1ccc(C(=O)N2CCCC2c2ccc3c(c2)OCCO3)cc1 (stereo not given) | – | · | · | ·
O=C(NCc1nnc2ccc(-c3ccccc3)nn12)c1ccccc1Cl | 28.2µM | – | – | –
Cc1cc(C)c(C(=O)N[C@H](C2CCNCC2)C2CC(O)C2)c(C)c1 (stereo not given in full) | – | – | – | –
Cc1ccc(C(=O)NCc2cccnc2Oc2ccccc2F)c(=O)n1C | 28µM | – | – | –
SMILES | KDM5B inh | HEK293 viab | SNCA expr inhib | IP6K1 inhibitor
O=C(NCc1nnc2cc(-c3nc(C4CC4)no3)ccn12)c1ccc(Cl)cc1 | ? | – | – | –
O=C(C1CCCCC1)N1CCC2(CC1)NCc1ccccc1NC2=O | – | – | – | –
COCCN1C(=O)c2ccccc2C(C(=O)Nc2ccc(C)cc2Cl)C12CCCC2 (stereo not given) | 28µM | – | ? | –
COc1cc(C(=O)Nc2ccc3oc(C)nc3c2)cc(OC)c1C | – | · | · | ·
CCOc1ccccc1-c1nc(-c2nnn3c2COC(c2ccc(OC)cc2)C3)no1 (stereo not given) | 28µM | – | – | –
CN(C)C(=O)c1cn2cc(-c3ccc(F)cc3)sc2n1 | · | – | – | –
O=C(NCc1nnc2ccc(-c3ccccc3)nn12)c1ccc(Cl)s1 | 22µM | – | – | –
O=C(N[C@H](c1ccccn1)C1CC(O)C1)c1cnc2ccccn2c1=O (stereo not given in full) | 25µM | – | – | –
CC(=O)NC(NC(=S)Nc1ccc(C)cc1)C(Cl)(Cl)Cl (stereo not given) | – | · | · | ·
Cc1ccc(NC(=O)c2cc3n(n2)CC(c2ccc4c(c2)OCO4)OC3)cc1F (stereo not given) | 22µM | – | – | –
O=c1c2nc(-c3cccnc3)ccc2ncn1Cc1ccccc1 | – | – | – | –
CCOc1ccccc1NC(=O)c1cc2n(n1)CC(c1ccc(Cl)cc1)OC2 (stereo not given) | 22µM | – | – | –
Cc1ccc(-c2ccc3nnc(CNC(=O)c4ccccc4)n3n2)cc1C | 28µM | – | ? | –
Cc1noc(-c2cccc(OC3CN(C(=O)c4cnn(C)c4)C3)c2)n1 | – | – | – | –
Cc1csc(CN2CCCC(c3n[nH]c(=O)n3-c3ccccc3)C2)n1 (stereo not given) | – | – | – | –
O=C(NCCc1ccc(Cl)cc1)c1nc(-c2cccc(C(F)(F)F)c2)c2ccccn12 | 25µM | – | – | –
O=S(=O)(c1ccccc1)c1nnn2c1nc(N1CCCCC1)c1ccccc12 | ? | – | – | –
CN1CCC2(C1)CN(CC1CC1)c1ccc(C(=O)NCC3CC3)cc12 (stereo not given) | 35.5µM | – | – | –
CCS(=O)(=O)N1CC(=O)N(c2ccc(C(C)C)cc2)C(C)(C(=O)NCc2ccc(F)cc2)C1 (stereo not given) | – | · | · | ·
CCS(=O)(=O)c1ncc(Cl)c(C(=O)Nc2ccc(S(=O)(=O)N(C)c3ccccc3)cc2)n1 | ? | 10µM | 2.82µM | –
CCN(CC)C(=O)[C@@H]1C[C@H](N)CN1C(=O)c1cc2ccccc2n(C)c1=O | 31.6µM | – | – | –
Cc1cn2nc(C(=O)N3CCCC3)cc2c(N(C)Cc2ccccc2)n1 | ? | ? | ? | –
Cc1ccc(-c2ccc3nnc(CNC(=O)COc4cccc(C)c4)n3n2)cc1 | 10µM | – | – | –
COCCN(C)C(=O)c1ccc2c(c1)NC(C)(COc1ccc3[nH]ccc3c1)CO2 (stereo not given) | – | – | – | –
Cc1nccn1CCCC(=O)N[C@@H]1CCOC[C@H]1OCC(=O)O | – | – | – | –
SMILES | KDM5B inh | HEK293 viab | SNCA expr inhib | IP6K1 inhibitor
COc1ccc(-c2nc(S(=O)(=O)c3ccc(C)cc3)c(N3CCCCC3)o2)cc1 | ? | – | – | –
Cc1ccc(-c2ccc(N)nc2)c2cccnc12 | 25.1µM | – | – | –
CN1CCCN(C(=O)CCC[C@@H]2[C@H]3CCCN4CCC[C@@H](CN2Cc2cccnc2)[C@@H]34)CC1 | 22µM | – | – | –
CS(=O)c1ccc(-c2nc(-c3ccc(F)cc3)c(-c3ccncc3)[nH]2)cc1 (stereo not given) | · | – | 12µM | –
Cc1ccccc1-n1cnnc1SCCC(=O)Nc1cccc(S(=O)(=O)N2CCCC2)c1 | – | · | · | ·
NCc1ccc(CN2CCc3ccccc32)cc1 | – | · | · | ·
CCN1CCN(CC(O)COc2cccc(CNC3(c4ccccc4)CC3)c2)CC1 (stereo not given) | – | – | – | –
Cc1cn2nc(C(=O)NCc3cccc(Cl)c3)cc2c(N2CCCC2)n1 | 25.1µM | – | ? | –
O=C(c1ccc2nc(-c3ccccc3)cn2c1)N1CCOC(C(F)(F)F)C1 (stereo not given) | 32µM | – | – | –
O=C(c1ccc(-c2ccc(N3CCCCCC3)nc2)cc1)N1CCCC1 | 25.1µM | – | – | –
CC1(CCCCN2CCOCC2)COc2ccc(C(=O)Nc3ccc4[nH]ccc4c3)cc2N1 (stereo not given) | – | – | ? | –
